From PubChem BioAssay (NCI) come the findings set out here.

The panel holds about 83,000 compounds, 20% with a hit somewhere; the sample as a whole holds those more often.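 In brief: 96-well plates, 48 h treatment, single concentration, percent growth endpoint.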 A number with no mark means an inactive call. Calls of active or inactive are those of the source. How the source made its calls: active means growth percent below 10; inactive means the rest.

This test concerns HL-60(TB) leukemia. Briefly: NCI-60 one-dose screen, 48 h (100 = growth as untreated, 0 = no growth, -100 = all killed). The settings on record: 10 µM unless noted.
As to `CCCCCCCSc1ccc(C(=O)O)cc1`, the growth is 98.6%. The figure for `C=CC1=NC(C)(C)CC(C)O1` (stereo not given) is 96.7%. As to `Cc1ccc(-c2nn(-c3ccccc3)cc2C=C2C(=O)ON=C2C(C)C)cc1`, the growth is -37.7% (active). Next, `N#Cc1c(Nc2ccc(N3CCOCC3)cc2)nc(SCC(=O)c2ccc(Br)cc2)nc1-c1ccccc1`: 86.2%; `Cc1cc(C(C)(C)C)cc(C)c1CC1=NCCN1`: 102%. The figure for `COc1cc(NCCCN(CC(C)C)C2CCCC2)c2ncccc2c1` is 22.5%; for `CC1(C)CC(=O)C2=C(C1)N(c1ccc(OC(F)(F)F)cc1)C(N)=C(C#N)C2c1ccc(Cl)cc1` (stereo not given) it is 102%. For `CC(=O)[C@@]1(O)[C@H](C)C[C@H]2[C@@H]3C=C(C)C4=Cc5c(cnn5-c5ccccc5)C[C@]4(C)[C@H]3[C@@H](O)C[C@@]21C`, the growth is -16% (active). The figure for `N/N=C(/Cc1ccccc1)NNC(N)=S` is 97.8%; for `O=S(=O)(NC1c2ccccc2Oc2ccccc21)c1cc(Cl)ccc1Cl` it is 86.7%; for `BrCc1cccc(C[P+](c2ccccc2)(c2ccccc2)c2ccccc2)c1` it is 12.2%. For `CCOC(=O)CCCn1c(-c2ccccc2)cc(-c2ccccc2)c(C#N)c1=O`, the growth was 77.9%. In the case of `CCN(CC)C(=O)C[N+](C)(C)CCOC(c1ccccc1)c1ccccc1`, the growth was 97.5%.

Regarding `O=C(C[N+](=O)[O-])c1ccc(Cl)cc1`, the growth was 104%. Next, `Oc1[nH]c2ccc(Cl)cc2c1/C=c1/ccc2c(c1)N=C(c1cccs1)N=2`: 98.4%; `O=C(Nc1ccc(-n2ccc3c(NC(=O)c4ccccc4)nccc32)cc1)c1cccc(C(F)(F)F)c1`: 16.8%. For the compound `O=C(Nc1ccccc1C(F)(F)F)C1=NCCCCN1`, the growth was 99.8%. Regarding `COc1ccc2[nH]cc(-c3nc(-c4cn(C)c5ccncc45)cs3)c2c1`, the growth is 82.3%. Turning to `CN(CC(=O)N(Cc1ccc(C2CCCCC2)cc1)c1ccc(C(=O)O)cc1)S(=O)(=O)c1c(F)c(F)c(F)c(F)c1F`, the growth was -28.6% (active). Regarding `O=C1CC[C@@H]2CCCC[C@@H]2C1`, the growth was 110%. On to `Cc1n(Cc2ccc3ccccc3n2)cc[n+]1Cc1ccc2ccccc2n1`, for which the growth was 34.2%. Turning to `CC1OC(n2c3ccccc3c3c4c(c5c6ccccc6[nH]c5c32)C(=O)N(CCN[C@@H]2CCC[C@H]2N)C4=O)CC(O)C1O` (stereo not given in full), the growth was 29.2%.

Take `CCCCCCc1cc2cc(-c3nc4ccccc4[nH]3)c(=Nc3ccccc3C)oc2cc1O`: the growth was 12.2%. For the compound `CCN(CC)c1ccc(N=C2C=CC(=O)C=C2NC(C)=O)cc1`, the growth was 55.3%. Next, `Cc1ccc(S(=O)(=O)c2nc(-c3ccccc3)oc2Sc2nc3ccccc3s2)cc1`: 71.9%; `CCOC(=O)c1c(C)nc2ccccc2c1/C=C/c1cccs1`: 87.3%; `Nc1cc(Br)c(-c2nn3c(CCC(=O)c4nc5ccccc5[nH]4)nnc3s2)c(Br)c1`: 100%. Next, `COc1ccc(-c2cc(-c3ccc(N(C)C)cc3)nc(NC(=O)c3cccnc3)n2)cc1`: 109%; `CC(C)=CC(=O)OC(=O)C=C(C)C`: 104%; `Nc1nc(Nc2ccccc2)c(C=Nc2ccccc2)c(=O)[nH]1`: 98.9%. Regarding `CCN(CC)c1ccc2cc(C(Nc3ccc(C)cc3)c3nnnn3C(C)(C)C)c(=O)oc2c1` (stereo not given), the growth is 89%. Next, `COc1ccc(CCc2nc3cc(-c4c(C)noc4C)ccc3n2CCN2CCOCC2)cc1`: 5.97% (active). Next, `Cc1cn(C)cn1`: 116%; `Brc1ccccc1Nc1ccc2nnc(-c3ccncc3)n2n1`: 96.4%; `Cc1nc(Nc2ccc(S(=O)(=O)Nc3cc(C)on3)cc2)c2ccccc2n1`: 101%. Take `C#CCOc1c(OC)cc(C(=O)/C(C)=C/c2cccc(N=[N+]=[N-])c2)cc1OC`: the growth was 1.17% (active). The figure for `O=C(Nc1ccncc1)C(=O)c1cn(S(=O)(=O)c2cccc(F)c2)c2ccccc12` is -9.88% (active); for `CCOC(=O)Nc1nc2ccc(SCC(C)C)cc2s1` it is 11.6%; for `O=C1C2(c3ccccc3)C(c3ccccc3)=C(c3ccccc3)C1(c1ccccc1)C1CC=CC12` (stereo not given) it is 76.3%. With `Clc1ccc(Cn2cc(-c3nc4ccc(Br)nc4n3Cc3ccc(Cl)cc3)c3cccnc32)cc1`, the growth is 94.1%.
